Experimental data as given in PubChem BioAssay.
Inconclusive results are not listed. The source made the active and inactive calls.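 How the source made its calls, unless noted: active means viability at or below 30% in both replicate assays; inconclusive means viability at or below 30% in just one of the two assays; inactive means the rest.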

Columns and labels:
[1] = reducers of endogenous Her2 protein level, primary screen, SKBR3 breast tumor cells, AlphaScreen, ATP viability (AID 461;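 active means Her2 level under about 52% in both replicate screens, with viability over 70% of control, limit read from the data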;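 on Her2 level: lower value means less Her2 protein in the cells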;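 on viability: percent of carrier control wells set as 100% viability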); conditions: 18-24 h, measured here: SKBR3 viability, ATP luminescence, at 10 µM
[2] = molecular target: Receptor tyrosine-protein kinase erbB-2 (Homo sapiens) (UniProt P04626); experiment: as above; conditions: 18-24 h, at 10 µM, stronger effect = lower value
[3] = SK-BR-3 cell growth inhibitors, pilot screen, 24 h, human (AID 572;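 active means viability at or below 10% of carrier control in both of two separate runs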;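 further: compound exposure lasted between 18 and 24 h rather than exactly 24 h; 100% = carrier-treated control wells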); conditions: SK-BR-3 viability, CellTiter-Glo luminescence, at 10 µM, stronger effect = lower value
[4] = HUVEC growth inhibition – cell-based, human, primary screen (AID 575); conditions: HUVEC proliferation, CellTiter-Glo luminescence, 72 h; at 10 µM; stronger effect = lower value;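 further: 100% = median of untreated cell wells with 0.1% DMSO on each plate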
[5] = growth inhibitors of H69AR lung tumor, primary screen, human, duplicate replicates (AID 580;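 active means viability at or under a set limit in both replicates, limit being median viability minus 3 SD, cut at about 48% in these data, passing the limit was not always enough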;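 further: 100% = mean luminescence of untreated wells and 0% = no signal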); conditions: H69AR lung tumor cells viability, ATP luminescence, 72 h; at 10 µM; stronger effect = lower value
[6] = reversal of MRP1-mediated doxorubicin resistance, pilot screen, H69AR cells, doxorubicin co-treatment (AID 601;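 active means viability loss from added drug above about 55%, and viability with drug at most 40%, in both replicates, limit read from the data, passing the limit was not always enough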); conditions: CellTiter-Glo, 72 h, at 10 µM; for differential viability (reversal): stronger effect = higher value
[7] = 384-well plate pilot, post-Golgi transport modulator project, inhibition of yeast transport mutant growth (AID 636; in the data active means inhibition above about 31%); conditions: absorbance 615 nm, about 18 h, stronger effect = higher value
[8] = growth suppression of yeast trafficking mutant, preliminary HTS, modulators of trafficking downstream of Golgi apparatus project, 1536-format plate, OD 615 nm (AID 637; in the data active means inhibition above about 30%); conditions: yeast transport mutant growth, absorbance 615 nm, 18 h; stronger effect = higher value
[9] = OD615 S. cerevisiae growth inhibition, permissive medium, pilot counter-assay, permissive growth control for S. cerevisiae lifespan shortening project (AID 705;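 active means growth inhibition above 25% in both replicates, a cutoff set 3 SD above the mean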); conditions: OD615, 24 h, at 10 µM, stronger effect = higher value
[10] = Restrictive medium S. cerevisiae growth inhibition, OD615, pilot screen of yeast lifespan reduction project, restrictive growth control (AID 706;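 active means growth inhibition above a set limit, 3 SD over mean compound inhibition, in both replicates, cut at about 43% in these data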;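 further: modified DeaD lifespan yeast strain shifted to restrictive glucose medium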); conditions: OD615, 48 h, at 10 µM, stronger effect = higher value
[11] = viability gain of MRP-1-high H69AR cells under doxorubicin, pilot screen, MRP-1 activator project, CellTiter-Glo, duplicate (AID 807;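 active means viability increase at or above a cutoff of the median across tested compounds plus 3 SD, cut at about 8.5% in these data, passing the limit was not always enough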;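 further: compound pretreatment 18-22 h then 72 h combined with doxorubicin; 0% = doxorubicin alone and 100% = vehicle without doxorubicin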); conditions: H69AR viability with doxorubicin, CellTiter-Glo luminescence; at 10 µM; stronger effect = higher value
[12] = growth suppression of beta-catenin knockout HCT116, pilot screen, human colon tumor cells (AID 823;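 active means cell viability at or below a set limit in both duplicate runs, the limit being the all-compound median minus 4 SD, cut at about 23% in these data, passing the limit was not always enough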;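 further: 0% = wells killed by 20 µM Hyamine and 100% = untreated DMSO cell wells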); conditions: CellTiter-Glo, 60 h, at 10 µM, stronger effect = lower value
[13] = growth suppression of PTEN-deleted HCT116, pilot screen, cell-based, HCT116 clonal line, CellTiter-Glo (AID 824;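 active means viability at or below 27.92% in each of two runs, the all-compound median minus 4 SD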;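 further: 0% = 20 µM Hyamine control and 100% = vehicle cell control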); conditions: 60 h, at 10 µM, stronger effect = lower value
[14] = inhibitors of the yeast RAM network, pilot screen, dse1pr::URA3 reporter, 5-FOA selection (AID 869;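 active means inhibition over a set limit, the all-compound mean plus 3 SD, in both replicate runs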;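 further: 0% = DMSO wells with no growth and 100% = 10 µM 1-NA-PP1 with full growth; RAM network block rescues cells from 5-FOA so hits raise OD615 growth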); conditions: S. cerevisiae dse1pr::URA3 5-FOA growth, OD615, 2 d; at 10 µM; stronger effect = higher value; strain carries analog-sensitive mutant Cbk1 kinase
[15] = RAM signaling pathway blockade in yeast – S. cerevisiae, Pdr1DBD-CYC8 efflux-inhibited sensitized strain, primary screen (AID 1298;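 active means RAM network inhibition above 8.4% in each of two replicates, 3 SD over the compound average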;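 further: 0% = DMSO untreated cells without growth and 100% = 10 µM 1-NA-PP1 full growth; higher means more yeast growth rescued from 5-FOA killing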); conditions: S. cerevisiae cbk1-as DSE1-URA3 strain, 5-FOA growth OD615, 2 d; at 50 µM; stronger effect = higher value
[16] = H69AR cells + 2 uM doxorubicin, measured here: viability with 2 uM doxorubicin, stronger effect = lower value
[17] = H69AR cells, compound alone cytotoxicity

Chain of Receptor tyrosine-protein kinase erbB-2 (Homo sapiens) (P04626 whole entry, looked up): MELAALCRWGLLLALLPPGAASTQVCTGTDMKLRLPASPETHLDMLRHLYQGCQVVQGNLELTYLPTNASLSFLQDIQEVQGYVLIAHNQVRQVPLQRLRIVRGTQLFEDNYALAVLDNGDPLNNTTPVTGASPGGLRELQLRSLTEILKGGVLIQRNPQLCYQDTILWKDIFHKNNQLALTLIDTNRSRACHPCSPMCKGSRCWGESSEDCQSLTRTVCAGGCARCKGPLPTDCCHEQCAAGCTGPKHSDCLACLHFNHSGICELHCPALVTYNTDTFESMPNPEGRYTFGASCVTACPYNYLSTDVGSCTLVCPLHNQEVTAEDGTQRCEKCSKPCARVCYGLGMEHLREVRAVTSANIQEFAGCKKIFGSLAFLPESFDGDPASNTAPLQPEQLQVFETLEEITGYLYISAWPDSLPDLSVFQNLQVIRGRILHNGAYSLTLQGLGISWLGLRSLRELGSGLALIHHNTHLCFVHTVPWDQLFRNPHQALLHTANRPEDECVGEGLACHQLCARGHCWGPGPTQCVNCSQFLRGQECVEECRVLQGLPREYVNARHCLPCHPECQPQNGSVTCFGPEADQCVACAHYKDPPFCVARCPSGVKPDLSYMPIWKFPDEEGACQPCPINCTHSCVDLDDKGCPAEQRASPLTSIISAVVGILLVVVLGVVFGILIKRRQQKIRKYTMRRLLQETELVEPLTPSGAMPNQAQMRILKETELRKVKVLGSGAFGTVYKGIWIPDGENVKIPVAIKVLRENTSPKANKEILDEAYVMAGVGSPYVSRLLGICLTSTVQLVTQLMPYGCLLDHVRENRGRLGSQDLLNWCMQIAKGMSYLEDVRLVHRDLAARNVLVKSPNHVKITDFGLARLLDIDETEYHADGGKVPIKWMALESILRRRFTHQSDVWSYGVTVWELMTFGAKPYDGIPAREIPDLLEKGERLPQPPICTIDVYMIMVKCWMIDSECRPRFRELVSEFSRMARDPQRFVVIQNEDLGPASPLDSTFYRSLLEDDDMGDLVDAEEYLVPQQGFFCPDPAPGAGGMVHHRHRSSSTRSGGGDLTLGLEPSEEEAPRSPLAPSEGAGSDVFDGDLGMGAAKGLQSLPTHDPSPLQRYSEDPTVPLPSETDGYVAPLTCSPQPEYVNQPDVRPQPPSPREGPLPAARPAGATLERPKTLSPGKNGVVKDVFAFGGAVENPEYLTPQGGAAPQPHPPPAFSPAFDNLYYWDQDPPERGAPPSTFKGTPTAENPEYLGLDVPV

CCOC(=O)C1CCN(C(=O)CN(c2ccc(Cl)c(C(F)(F)F)c2)S(C)(=O)=O)CC1
inactive: Her2 level [2] 100% | viability [3] 112% | viability [4] 107% | viability [5] 92.1% | differential viability (reversal) ([6]; H69AR cells + 2 uM doxorubicin) -9.81% | inhibition [7] -0.65% | inhibition [8] -2.5% | growth inhibition [9] -11.9% | growth inhibition [10] -8.95% | viability increase [11] -3.24% | viability [12] 88.1% | viability [13] 84.7% | inhibition [14] -0.1% | RAM network inhibition [15] 0.63%
112%: viability [1]
92.1%: viability [6, 17]
102%: viability [6, 16]

CCC(CC)C(=O)NCCc1cc2ccc(C)cc2[nH]c1=O
99%: viability [1]
87.6%: viability [6, 17]
inactive: Her2 level [2] 95% | viability [3] 99% | viability [4] 85.2% | viability [5] 87.6% | differential viability (reversal) ([6]; H69AR cells + 2 uM doxorubicin) -5.36% | inhibition [7] -4.8% | inhibition [8] 4.67% | growth inhibition [9] 1.09% | growth inhibition [10] 0.345% | viability increase [11] -2.76% | viability [12] 102% | viability [13] 97.4% | inhibition [14] 0.02% | RAM network inhibition [15] 4.75%
92.9%: viability [6, 16]

c1nc(NCC2CCCO2)c2[nH]cnc2n1 (stereo not given)
83.3%: viability [6, 16]
83.5%: viability [1]
91.1%: viability [6, 17]
inactive: Her2 level [2] 91.5% | viability [3] 83.5% | viability [4] 93.4% | viability [5] 91.1% | differential viability (reversal) ([6]; H69AR cells + 2 uM doxorubicin) 7.82% | inhibition [7] -1.84% | inhibition [8] 4% | growth inhibition [9] -10% | growth inhibition [10] -5.46% | viability increase [11] 0.98% | viability [12] 100% | viability [13] 99.7% | inhibition [14] 1.3% | RAM network inhibition [15] 1.7%

Cc1cccc(NC(=O)Nc2cccc(C#N)c2)n1
84%: viability [6, 17]
100%: viability [1]
inactive: Her2 level [2] 66.5% | viability [3] 100% | viability [4] 63.2% | viability [5] 84% | differential viability (reversal) ([6]; H69AR cells + 2 uM doxorubicin) -3.47% | inhibition [7] 0.38% | inhibition [8] 3.67% | growth inhibition [9] -8.45% | growth inhibition [10] 0.81% | viability increase [11] -4.03% | viability [12] 43.5% | viability [13] 46% | inhibition [14] 3.24% | RAM network inhibition [15] 2.88%
87.5%: viability [6, 16]

Brc1ccccc1-c1nc(-c2ccccc2)no1
inactive: Her2 level [2] 84.5% | viability [3] 88% | viability [4] 89.1% | viability [5] 74.3% | differential viability (reversal) ([6]; H69AR cells + 2 uM doxorubicin) -8.99% | inhibition [7] -2.6% | inhibition [8] -8% | growth inhibition [9] -7.54% | growth inhibition [10] 8.43% | viability increase [11] -5.68% | viability [12] 72% | viability [13] 70.6% | inhibition [14] 0.565% | RAM network inhibition [15] 3.53%
83.3%: viability [6, 16]
74.3%: viability [6, 17]
88%: viability [1]

CCN1CCN(C(=O)Cn2ncc3ccsc3c2=O)CC1
97%: viability [6, 17]
93%: viability [6, 16]
101%: viability [1]
inactive: Her2 level [2] 110% | viability [3] 101% | viability [4] 89.8% | viability [5] 97% | differential viability (reversal) ([6]; H69AR cells + 2 uM doxorubicin) 4.04% | inhibition [7] -3.73% | inhibition [8] 0.5% | growth inhibition [9] -0.535% | growth inhibition [10] 2.34% | viability increase [11] 1.63% | viability [12] 105% | viability [13] 101% | inhibition [14] 1.72% | RAM network inhibition [15] 0.51%

Cc1cc(NS(=O)(=O)c2ccc(NC(=O)COc3ccccc3C(C)C)cc2)no1
98%: viability [1]
inactive: Her2 level [2] 90.5% | viability [3] 98% | viability [4] 80.9% | viability [5] 88.9% | differential viability (reversal) ([6]; H69AR cells + 2 uM doxorubicin) 1.26% | inhibition [7] -5.2% | inhibition [8] -3.33% | growth inhibition [9] -12% | growth inhibition [10] -18.1% | viability increase [11] -1.38% | viability [12] 93.6% | viability [13] 83.4% | inhibition [14] 2.17% | RAM network inhibition [15] 4.16%
87.6%: viability [6, 16]
88.9%: viability [6, 17]

COc1ccc(NC(=O)CSc2nnc(-c3ccccc3)n2N)cc1
inactive: Her2 level [2] 87.5% | viability [3] 97.5% | viability [4] 94.7% | viability [5] 93.6% | differential viability (reversal) ([6]; H69AR cells + 2 uM doxorubicin) 17.2% | inhibition [7] -7.87% | inhibition [8] -0.16% | growth inhibition [9] 0.265% | growth inhibition [10] 3.57% | viability increase [11] 0.58% | viability [12] 101% | viability [13] 108% | inhibition [14] 1.12% | RAM network inhibition [15] 3.84%
93.6%: viability [6, 17]
76.4%: viability [6, 16]
97.5%: viability [1]

COc1ccc(/C=N/O)cc1COc1ccc(NC(C)=O)cc1
inactive: Her2 level [2] 98% | viability [3] 115% | viability [4] 102% | viability [5] 103% | differential viability (reversal) ([6]; H69AR cells + 2 uM doxorubicin) 13.2% | inhibition [7] -4.32% | inhibition [8] 1.9% | growth inhibition [9] -5.25% | growth inhibition [10] -2.58% | viability increase [11] -0.85% | viability [12] 90.9% | viability [13] 93.4% | inhibition [14] 0.83% | RAM network inhibition [15] 0.92%
90.2%: viability [6, 16]
103%: viability [6, 17]
115%: viability [1]

O=C1CCCc2c1cc(C(=O)NCCCN1CCOCC1)c(=O)n2-c1ccc(Cl)cc1
inactive: Her2 level [2] 95.5% | viability [3] 97% | viability [4] 89.9% | viability [5] 93.1% | differential viability (reversal) ([6]; H69AR cells + 2 uM doxorubicin) 10.6% | inhibition [7] -5.07% | inhibition [8] 0.83% | growth inhibition [9] -14.6% | growth inhibition [10] -19.1% | viability increase [11] -2.29% | viability [12] 100% | viability [13] 104% | inhibition [14] 1.44% | RAM network inhibition [15] 2%
97%: viability [1]
82.5%: viability [6, 16]
93.1%: viability [6, 17]
